Assay outcomes from PubChem BioAssay.
Hits are enriched below; roughly 3% of the tested compounds scored in any of these assays.
PLK1 PBD inh: blocks phosphopeptide binding to human PLK1 polo-box domain; actives 2.8% (n = 360,000); P53350; AID 720504; Plk1 PBD binding of FITC phosphopeptide, fluorescence polarization; Potency, µM, for inactives: max response, negative = inhibition, most hits filed as inhibitors; further: series mostly up to about 57 µM; nearly all actives have a fitted effect of over 65% in size
12-LOX inh: inhibitors of human 12S-lipoxygenase ALOX12; P18054; purified 12hLO, xylenol orange hydroperoxide absorbance; Potency, µM (top dose mostly 108 µM), for the others: at the highest dose activity change, negative = inhibition, hits mostly inhibitors; actives 1.1% (n = 580,000); AID 1671190
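Purified human 12hLO at 150 nM in 25 mM Hepes, 0.01% Triton X-100, pH 7.0, preincubated 15 min at room temperature with compound. Reaction started with 40 uM arachidonic acid, 30 min at room temperature. Hydroperoxide measured by Fe-xylenol orange, 573/405 nm absorbance ratio.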
VDR inhibitor: inhibitors of human vitamin D receptor; P11473; VDR-SRC2-3 peptide fluorescence polarization, 2 h; Potency, µM, inactives show max response, negative = inhibition, usual class: inhibitors; actives 0.93% (n = 400,000)
Target sequence (P11473 whole entry, looked up): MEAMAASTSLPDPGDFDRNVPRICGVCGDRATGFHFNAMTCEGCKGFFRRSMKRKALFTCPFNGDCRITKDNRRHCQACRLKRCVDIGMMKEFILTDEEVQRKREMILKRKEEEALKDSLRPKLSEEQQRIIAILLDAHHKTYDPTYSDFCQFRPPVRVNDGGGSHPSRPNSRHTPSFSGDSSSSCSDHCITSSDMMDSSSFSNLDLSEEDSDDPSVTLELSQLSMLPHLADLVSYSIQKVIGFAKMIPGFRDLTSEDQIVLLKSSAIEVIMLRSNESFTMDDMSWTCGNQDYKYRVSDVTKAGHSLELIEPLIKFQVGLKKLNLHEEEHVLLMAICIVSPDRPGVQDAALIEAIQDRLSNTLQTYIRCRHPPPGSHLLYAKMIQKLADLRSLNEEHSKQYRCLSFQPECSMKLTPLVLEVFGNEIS
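After 23 nl compound addition and a short centrifugation, plates sat for 2 hours at ambient temperature; polarization of fluorescence then indicated loss of VDR binding to peptide SRC2-3.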
GCN5L2 inh: blocks human GCN5L2 histone acetyltransferase; Q92830; GCN5L2 HAT assay, ThioGlo1 CoA-SH fluorescence; Potency, µM (titrated, usually from 58.9 µM), inactives show at the highest dose activity change, negative = inhibition, most hits filed as inhibitors; actives 0.21% (n = 390,000); AID 504327
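Compounds, pin-transferred from DMSO stocks, meet 20nM GCN5L2 for 15 min before the reaction begins with H3(1-25) peptide (75uM) and acetyl-CoA (70uM). Thiol-reactive ThioGlo1 reports CoA release over 20 min at room temperature.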
Numbers without * were called inactive; ! = not active in a repeat; [ ] = another dose, or the depositor's remark. The call rests on the fitted dose curve; in most records, active means well fitted curve in the direction sought with a large enough effect; inconclusive means small, poorly fitted or top-dose-only effect, or another doubt; inactive means no such curve, though single readings can be large; an effect the other way counts as inactive or inconclusive. On the % scale 0 is the no-effect control and ±100 the full control effect; potency means the concentration at half of the fitted maximal effect.

For O=C1C2CC=CCC2C(=O)N1CC1CCCO1 (stereo not drawn) the results were PLK1 PBD inh 24µM*, 12-LOX inh -6%, VDR inhibitor inconclusive and GCN5L2 inh -24%.
`CCCCCn1c(NCCC)nc2c1c(=O)[nH]c(=O)n2C` gave 12-LOX inh 7%.
For c1ccc2c(c1)OCC(c1nnc3sc(-c4cnccn4)nn13)O2 (stereo not drawn) the results were PLK1 PBD inh 28µM*, 12-LOX inh inconclusive, VDR inhibitor inconclusive and GCN5L2 inh -15%.
Cc1csc(NC(=O)CSc2[nH]c(=O)ncc2C)n1 was read as PLK1 PBD inh -10%, 12-LOX inh 1%, VDR inhibitor -8% and GCN5L2 inh 3%.
Cn1nc([N+](=O)[O-])nc1Oc1ccccc1N was read as PLK1 PBD inh 0%, 12-LOX inh -1%, VDR inhibitor 2% and GCN5L2 inh -6%.
Screening CCc1cccc(C)c1NC(=O)C(NS(=O)(=O)c1ccc2c(c1)CCC(=O)N2)c1ccccc1 (stereo not drawn) returned 12-LOX inh -31%, VDR inhibitor -12% and GCN5L2 inh -8%.
For CC(=O)Nc1cccc(NC(=O)Nc2ccc(C)c(Cl)c2)c1 the results were PLK1 PBD inh -3%, 12-LOX inh -14%, VDR inhibitor 2% and GCN5L2 inh 14%.
Screening Cc1ccc(S(=O)(=O)Nc2c(O)ccc3ccccc23)cc1 returned PLK1 PBD inh 6.7µM* and VDR inhibitor 32µM*.
`CCCc1cc(=O)n2nc(N3CCC(C(=O)NCc4ccco4)CC3)sc2n1` gave PLK1 PBD inh 24µM*, 12-LOX inh 2%, VDR inhibitor -28% and GCN5L2 inh -1%.
`OC(C#CCN1CCCC1)(c1ccccc1)c1ccccc1` gave PLK1 PBD inh -5%, 12-LOX inh inconclusive, VDR inhibitor -12% and GCN5L2 inh -1%.
For CCCCOc1ccc(Cc2n[nH]c(=S)n2N)cc1 the results were PLK1 PBD inh 3.8µM*, 12-LOX inh 8.9µM*, VDR inhibitor 50µM* and GCN5L2 inh inconclusive.
Screening COc1ccccc1C(=O)N1CCC2(CC1)NC(=O)N(c1cccc(F)c1)N2 returned 12-LOX inh 2.5µM*.
`CC(C)C(=O)N(Cc1ccccn1)C1CC1` gave 12-LOX inh 3%.
Screening Cc1cc(NC(=O)Nc2ccc(N(C)C)cc2)c2cc(F)cc(F)c2n1 returned 12-LOX inh inconclusive, VDR inhibitor 18µM*! and GCN5L2 inh 0%.
CC(NC(=O)c1nccnc1N)c1ccccc1Br (stereo not drawn) was read as 12-LOX inh 0%.
For COc1ccc2cc(/C=N/O)c(Cl)nc2c1 the results were PLK1 PBD inh -9%, 12-LOX inh -6%, VDR inhibitor -20% and GCN5L2 inh -7%.
For COc1ccccc1CN(C)C(=O)Cn1c(=O)n(C)c2ccccc21 the results were 12-LOX inh -27%.
For CCCCCC(=O)NNC1CC(=O)N(c2ccccc2)C1=O (stereo not drawn) the results were PLK1 PBD inh -9%, 12-LOX inh 221%, VDR inhibitor -11% and GCN5L2 inh 2%.
Screening Cc1ccc(NC(=O)CN2C(=O)NC(c3ccc(Cl)cc3)C3=C2COC3=O)cc1 (stereo not drawn) returned 12-LOX inh 11µM*.
COc1ccc(CC(=O)N2CCN(C(=O)Cc3ccc(OC)c(OC)c3)CC2)cc1OC was read as PLK1 PBD inh 3% and 12-LOX inh -4%.
Screening CC(C)C(NC(=O)c1ccc(I)cc1)C(C)C returned 12-LOX inh 4%.
Screening COC(=O)C1=CN(c2ccc(F)cc2)C(N)=C(C#N)C1c1ccccc1 (stereo not drawn) returned PLK1 PBD inh 2% and 12-LOX inh 45µM*.
Screening NC(=O)c1ccc(-n2nnnc2Oc2ccccc2)cc1 returned PLK1 PBD inh 24µM*, 12-LOX inh -4%[57.4 µM], VDR inhibitor -21% and GCN5L2 inh -12%.
O=S(=O)(NCC(c1ccccc1)N1CCC(O)CC1)c1ccc(Cl)cc1 (stereo not drawn) was read as PLK1 PBD inh 21µM*, 12-LOX inh 0%, VDR inhibitor -25% and GCN5L2 inh -1%.
For O=C(Cn1nc(C(=O)O)c2ccccc2c1=O)c1cc(F)ccc1F the results were PLK1 PBD inh 17µM*, 12-LOX inh 4%, VDR inhibitor inconclusive and GCN5L2 inh -10%.
For CCn1nc(C(=O)N2CC(C(N)=O)Oc3ccccc32)c2ccccc2c1=O (stereo not drawn) the results were 12-LOX inh -1%.
O=C(/C=C/c1cccnc1)NCCc1cccc2ccccc12 was read as 12-LOX inh 4%.
